mIDH1 inhibitor – inhibitors of human mutant IDH1 R132H | Potency, µM (highest dose often 76.6 µM), most hits filed as inhibitors | AID 602179 | IDH1-R132H enzyme, NADPH consumption, diaphorase/resazurin fluorescence | 390,000 compounds, 0.093% hits | O75874; further: nearly all actives have a fitted effect of over 65% in size
Target sequence (O75874 whole entry R132H, stated change not applied): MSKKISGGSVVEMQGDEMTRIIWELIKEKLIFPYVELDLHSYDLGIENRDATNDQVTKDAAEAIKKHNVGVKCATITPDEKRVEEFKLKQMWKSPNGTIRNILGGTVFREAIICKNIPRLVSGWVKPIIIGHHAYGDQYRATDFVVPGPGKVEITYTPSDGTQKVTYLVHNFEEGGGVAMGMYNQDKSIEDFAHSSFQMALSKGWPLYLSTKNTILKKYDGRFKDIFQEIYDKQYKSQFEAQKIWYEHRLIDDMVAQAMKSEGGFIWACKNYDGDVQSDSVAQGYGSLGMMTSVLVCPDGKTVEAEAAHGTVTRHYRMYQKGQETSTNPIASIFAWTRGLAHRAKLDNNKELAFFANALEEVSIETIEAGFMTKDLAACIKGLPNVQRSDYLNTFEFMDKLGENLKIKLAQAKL
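IDH1-R132H (0.5 ug/mL dispensed) in pH 7.5 Tris buffer was preincubated 30 min with compound, then given a substrate mix of 0.016 mM NADPH and 2 mM alpha-KG for 80 min at room temperature; remaining NADPH was read by diaphorase/resazurin fluorescence.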
RGS4 inh – human RGS4 inhibition; P49798; Transcreener GDP fluorescence polarization, RGS4-accelerated GTP hydrolysis; Potency, µM (doses to about 114 µM), actives largely listed as inhibitors; 390,000 compounds, 0.039% hits; AID 504845; further: nearly all actives have a fitted effect of over 75% in size
Target sequence (P49798 whole entry, looked up): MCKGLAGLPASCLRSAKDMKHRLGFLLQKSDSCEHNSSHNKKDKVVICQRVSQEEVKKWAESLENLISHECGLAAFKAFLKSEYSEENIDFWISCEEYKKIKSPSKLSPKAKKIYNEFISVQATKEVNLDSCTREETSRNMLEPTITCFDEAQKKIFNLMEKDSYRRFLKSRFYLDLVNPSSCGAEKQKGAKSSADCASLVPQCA
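MLSMR compounds (23 nl, pin-transferred) preincubated 10 min at room temperature with a 500nM (2x) first reagent, then RGS4 at 900nM (2x) plus Transcreener GDP mix added; fluorescence polarization (620/688 nm) read before and after 90 min at 30 °C.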
TrxR1 inh – blocks rat thioredoxin reductase 1. O89049. Potency, µM (series often up to 114 µM), usual class: inhibitors. 390,000 compounds, 1% hits. recombinant rTrxR1, NADPH fluorescence consumption, selenite substrate. AID 588453; further: nearly all actives have a fitted effect of over 65% in size
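Rat TrxR1 (90 nM in the dispensed reagent) was pre-reduced with 400 uM NADPH for 5 min at room temperature, then incubated with compound for 15 min. After 400 uM selenite was added, NADPH fluorescence (Ex 340/Em 450 nm) was followed for 8 min.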
Eya2 phos inh – blocks the phosphatase activity of human Eya2. O00167. Potency, µM (titrated, usually from 76.9 µM), hits mostly inhibitors. 330,000 compounds, 0.006% hits. AID 488837. recombinant Eya2, OMFP fluorescence dephosphorylation (OMFP is methylfluorescein phosphate)
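Eya2 (0.2 uM) preincubated 10 min at ambient with compound, then OMFP substrate added at 50 uM; 10 min reaction in 50 mM HEPES pH 7.5, 50 mM NaCl, 5 uM MgCl2, 0.05% BSA, 1 mM DTT. Fluorescence read at Ex 485/Em 525 nm.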
TrxR1 substrate – substrates of rat thioredoxin reductase 1. O89049. purified TrxR1 substrate turnover, NADPH consumption readout. Potency, µM (titrated, usually from 114 µM). 390,000 compounds, 0.01% hits; further: nearly all actives have a fitted effect of over 50% in size
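Rat TrxR1, dispensed at 90 nM, was prereduced with 400 uM NADPH (final) for 5 min at ~22 deg C, then incubated with compound 15 min before 400 uM selenite. A first-read NADPH fluorescence drop versus no-compound background flagged substrates.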
Large screens that a line does not name were inactive. In the library only some 1.1% were active in any assay of this set; here they are far more common. The call rests on the fitted dose curve; in most records, active means well fitted curve in the direction sought with a large enough effect; inconclusive means small, poorly fitted or top-dose-only effect, or another doubt; inactive means no such curve, though single readings can be large; an effect the other way counts as inactive or inconclusive.

Cc1cc(C)c2c(NC(=O)CCl)nn(C)c2n1	TrxR1 inh inconclusive
CC(C(=O)O)N1C(=O)/C(=C/C=C/c2ccco2)SC1=S (stereo unspecified)	RGS4 inh inconclusive, TrxR1 inh 14µM
CCOc1ccc2[nH]c(=O)c(CN(Cc3ccco3)Cc3nnnn3Cc3ccccc3)cc2c1	TrxR1 inh 14.1µM
CCOc1ccccc1Nc1cc(C)nc2nc(C)nn12	none
O=C(O)c1cccc(NC2=C(N3CCOCC3)C(=O)c3ccccc3C2=O)c1	TrxR1 inh inconclusive
CCCC1Cc2c(sc3ncnc(N)c23)CO1 (stereo unspecified)	TrxR1 inh 50µM
CC(=O)Nc1cccc(C(=O)/C=C/c2ccc[nH]2)c1	TrxR1 inh 71µM
COc1ccc(C(=O)n2nnc3ccccc32)cc1OC	TrxR1 inh 3.2µM
CC(=O)Nc1ccc(Sc2ccc([N+](=O)[O-])o2)cc1	TrxR1 inh 4.5µM (no result: Eya2 phos inh)
COc1cccc(-c2nc(CS(=O)CC(=O)NCCc3ccccc3)c(C)o2)c1 (stereo unspecified)	TrxR1 inh 28µM
O=C(CCNS(=O)(=O)c1ccccc1)N1CCN(c2ccccc2)CC1	none
O=C(CNS(=O)(=O)c1ccc(Cl)c(C(F)(F)F)c1)NC1CCCCC1	none
CCOC(=O)CNC(c1ccccc1)c1cc(Br)ccc1NC(=O)CCN1CCOCC1 (stereo unspecified)	RGS4 inh inconclusive, TrxR1 inh inconclusive
Brc1ccc(-c2cn3cccnc3n2)cc1	none
Cc1ccc(C(=O)N/C(=C\c2ccc(-c3ccccc3[N+](=O)[O-])o2)C(=O)NCCCN(C)C)cc1	TrxR1 inh inconclusive
CCc1nnc(NS(=O)(=O)c2ccc(NC(=S)NC(=O)c3ccc(F)cc3)cc2)s1	TrxR1 inh 18µM
COC(=O)C1CCN(c2cc(=O)n(-c3ccc(OC)cc3)c(=O)[nH]2)CC1	TrxR1 inh 28µM
N#Cc1cc(Oc2cccc3cccnc23)c(-n2nnc3ccccc32)cc1C#N	TrxR1 inh 71µM
N#Cc1ccsc1NC(=O)CCS(=O)(=O)c1ccccc1	TrxR1 inh 3.2µM
COc1ccc(OC)c(CNC(=O)c2coc(=O)c3ccccc23)c1	none
CN(Cc1ccccc1)S(=O)(=O)c1ccc(OCC(=O)N2CCC(C(N)=O)CC2)cc1	none
Nc1ncnc(Sc2ncccn2)c1[N+](=O)[O-]	TrxR1 inh 1.4µM
Cc1cccc(N2CCN(C(=O)CN3CCOc4ccccc43)CC2C)c1 (stereo unspecified)	TrxR1 inh inconclusive
CC(=O)Nc1cccc(C(=O)/C=C/c2ccc(/C=C/C(=O)c3cccc(NC(C)=O)c3)cc2)c1	none (no result: mIDH1 inhibitor, RGS4 inh, TrxR1 inh, TrxR1 substrate)
O=C(C(Cl)c1ccccc1)N1CCCC1 (stereo unspecified)	TrxR1 inh 20µM
Cc1ccc(S(=O)(=O)NC(CC(=O)NC2CCCC2)c2ccco2)cc1 (stereo unspecified)	none
COC(=O)CCSc1cc(NCCCOC(C)=O)c([N+](=O)[O-])c2nonc12	TrxR1 inh 3.16µM (no result: mIDH1 inhibitor, Eya2 phos inh)
O=C(Cc1cccc([N+](=O)[O-])c1)NCc1nc2cccnc2n1Cc1ccc(F)cc1	none (no result: Eya2 phos inh)
O=C(O)c1ccc2c(c1)C(=O)N([C@H](Cc1ccc(C(F)(F)F)cc1)C(=O)O)C2=O	none (no result: mIDH1 inhibitor, RGS4 inh, TrxR1 inh, TrxR1 substrate)
CCOC(=O)C1CCN(Cc2ccc(O)c3ncccc23)CC1	TrxR1 inh 7.08µM
NC(=O)c1sc2nc(-c3ccco3)ccc2c1N	TrxR1 inh 45µM
CCCCN(C(=O)/C=C/c1ccco1)c1c(N)n(CCC)c(=O)[nH]c1=O	none
Cc1ccc(/C(C#N)=C\c2ccc(N3CCOCC3)o2)cc1	RGS4 inh inconclusive, TrxR1 inh 2.2µM
CCOC(=O)N(CC)OC(=O)Nc1ccc(Cl)cc1	TrxR1 inh inconclusive
Cc1ccc(-n2nc(-c3ccco3)cc2C(=O)O)cc1	TrxR1 inh inconclusive
COc1ccc(S(=O)(=O)n2nc(OC(C)=O)cc2N)cc1	TrxR1 inh 18µM
CC1CCN(C(=O)COC(=O)/C=C/c2ccc([N+](=O)[O-])cc2)CC1	none
COc1cccc(N2CCN(C(=O)c3cn(Cc4ccccc4)nc3-c3cccnc3)CC2)c1	none
C=C(CN(C)C)C(=O)c1ccc2c(c1)OCO2	RGS4 inh inconclusive, TrxR1 inh 1.6µM (no result: Eya2 phos inh)
Cc1cc([N+](=O)[O-])ccc1N	none
Cc1ccc(-c2cc(-c3ccc4c(c3)OCO4)c(C#N)c(N)n2)o1	RGS4 inh inconclusive
CCCC(=O)C1=C(c2ccccc2)C(C#N)(C#N)C(C#N)=C1N	TrxR1 inh 12.6µM
CCN(CC)c1ccc(/C=N/NC(=S)NC)c(O)c1	none
COC(=O)CSc1[nH]c2ccc(F)cc2c1[N+](=O)[O-]	RGS4 inh inconclusive, TrxR1 inh 35µM
Cn1c(=O)c(C(=O)CCl)c(N)n(Cc2ccccc2)c1=O	TrxR1 inh inconclusive
Cc1ccc(C(C2C(=O)CC(C)(C)CC2=O)C2C(=O)CC(C)(C)CC2=O)s1	RGS4 inh inconclusive, TrxR1 inh 40µM
CCOC(=O)c1sc(N2C(=O)C(O)=C(C(=O)c3ccco3)C2c2ccco2)nc1C (stereo unspecified)	TrxR1 inh 31.6µM
CCCS(=O)(=O)c1c(S(=O)(=O)CCC)c2c(N)cccn2c1C(=O)OC	TrxR1 inh 7.9µM
CCOC(=O)[C@H]1[C@H]2COc3ccc(C)cc3[C@@H]2N2C(=O)CN(Cc3ccc(C)cc3)C(=O)[C@@]12C	none
O=C(CC(c1ccco1)S(=O)(=O)c1ccccc1)c1ccc(F)cc1 (stereo unspecified)	TrxR1 inh 50µM
CCOC(=O)N1CCN(c2cc(NCCO)c([N+](=O)[O-])c3nonc23)CC1	none
N#CCCCN1C(=O)C(=C(C#N)C#N)c2ccccc21	mIDH1 inhibitor inconclusive, TrxR1 inh 13µM
CCOC(=O)c1cc([N+](=O)[O-])cc([N+](=O)[O-])c1Sc1ncnc2nc[nH]c12	RGS4 inh inconclusive, TrxR1 inh 0.447µM (no result: Eya2 phos inh)
CCC(CC)C(=O)Nc1ccc(-c2cn3cccnc3n2)cc1	TrxR1 inh 79µM
COC(=O)c1ccc(C2Nc3cccc4cccc(c34)N2)cc1	none
Cc1ccc(/C=C2/SC(=O)NC2=S)o1	RGS4 inh inconclusive, TrxR1 inh 56µM
Cc1c(Cl)cccc1NC(=O)CC(Cc1ccccc1)C(=O)O (stereo unspecified)	none
COC(=O)C1=C/C=C\CN(C(c2ccccc2)c2ccccc2)/C=C\1C(=O)OC	none (no result: RGS4 inh, TrxR1 inh, Eya2 phos inh, TrxR1 substrate)
